Experimental data published in PubChem BioAssay (NCI).
Compounds without any hit were thinned out: in the full panel of roughly 83,000, 20% have a hit.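 Growth was measured after 48 h exposure to one concentration of compound in 96-well plates. Values under 10 count as active.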 Unmarked numbers belong to inactive results. Calls of active or inactive are those of the source.

Legend:
Assay in all cases: NCI-60 one-dose screen, 48 h (100 = growth as untreated, 0 = no growth, -100 = all killed)
Conditions in all cases: 10 µM unless noted
[1] = tested on: T-47D breast
[2] = tested on: BT-549 breast
[3] = tested on: MDA-MB-435 melanoma
[4] = tested on: SW-620 colon
[5] = tested on: MCF7 breast
[6] = tested on: HCT-116 colon
[7] = tested on: HCC-2998 colon
[8] = tested on: KM12 colon

| Structure (SMILES) | growth [1] | growth [2] | growth [3] | growth [4] | growth [5] | growth [6] | growth [7] | growth [8] |
| --- | --- | --- | --- | --- | --- | --- | --- | --- |
| Nc1cc(C(=O)O)[nH]c(=S)n1 | 105% | 69.1% | 98% | 101% | 96.2% | 100% | 95.3% | 98.9% |
| CC1(C)CC(=O)c2c(ccc(C(=O)C[C@@H](N)CO)c2N)O1 | 29.5% | -4.27% (active) | 39.5% | 7.17% (active) | 8.5% (active) | 8.56% (active) | -20.4% (active) | 11% |
| CC1(C)CC[C@]23CC[C@]4(C)[C@H](CC[C@@H]5[C@@]6(C)C/C(=C/c7cccnc7)C(=O)C(C)(C)[C@@H]6CC[C@]54C)[C@H]2[C@H]1OC3=O | 23.5% [100 µM] | 31.7% [100 µM] | 36% [100 µM] | 32.9% [100 µM] | 21.7% [100 µM] | 15.6% [100 µM] | 49.9% [100 µM] | 33.4% [100 µM] |
| CC(C)CCSc1nc(N)nc2nc[nH]c12 | 89.1% | 140% | 116% | 113% | 96.1% | 92.9% | 101% | 92.6% |
| C=C(C)[C@@H]1CC[C@]2(C(=O)N3CCN(C)CC3)CC[C@]3(C)[C@H](CC[C@@H]4[C@@]5(C)C/C(=C/c6ccncc6)[C@H](O)C(C)(C)[C@@H]5CC[C@]43C)[C@@H]12 | 10.8% [100 µM] | -43% [100 µM] (active) | -39.7% [100 µM] (active) | -55.4% [100 µM] (active) | -60.6% [100 µM] (active) | -79.3% [100 µM] (active) | -80.7% [100 µM] (active) | -80.4% [100 µM] (active) |
| C=C(C)[C@@H]1CC[C@]2(C(=O)NCCNCCNC(=O)OC(C)(C)C)CC[C@]3(C)[C@H](CC[C@@H]4[C@@]5(C)CCC(=O)C(C)(C)[C@@H]5CC[C@]43C)[C@@H]12 | 28% [100 µM] | 54.2% [100 µM] | 36.8% [100 µM] | 28.8% [100 µM] | 22.2% [100 µM] | 17.5% [100 µM] | 60.5% [100 µM] | 34.3% [100 µM] |
| Ic1ccc2[nH]cc(SSc3c[nH]c4ccc(I)cc34)c2c1 | 26.7% | 31.5% | 24.3% | 39.4% | -29.4% (active) | 10.1% | 4.84% (active) | 6.3% (active) |
| CCNC(=O)N1CCc2c(Cl)c3c(c(OC)c2[C@@H]1[C@H]1OCc2c1ccc(OC)c2OC)OCCO3 | 20.5% | 55.9% | -43.4% (active) | 17.5% | 16.1% | 18.2% | 61.1% | 18.7% |
| CC[C@@](C)(NC(=O)[C@H](C)NC(=O)CCNC(=O)C(C)(C)NC(=O)[C@H](C)NC(=O)[C@@H]1CCCN1C(=O)[C@@](C)(CC)NC(=O)[C@H](Cc1ccccc1)NC(=O)C1CCCN1C(=O)C(C)(C)NC(=O)C1CCCN1C(=O)C(C)(C)NC(C)=O)C(=O)NCCC(=O)N[C@@H](CC(C)C)C(=O)NC(C)(C)C(=O)NCCC(=O)N[C@@H](CC(C)C)C(=O)NC(C)(C)C(=O)NC(C)(C)C(=O)N[C@@H](CC(C)C)C(=O)NCCC(=O)NCO (stereo partly specified) | -66.9% (active) | -97.3% (active) | -89.2% (active) | -79.2% (active) | -84.9% (active) | -94.6% (active) | -96.1% (active) | -94.8% (active) |
| COc1ccc(C(=O)CSc2nnc(-c3cc(-c4ccccc4)nc4ccccc34)o2)cc1 | 108% | 105% | 106% | 107% | 103% | 101% | 118% | 105% |
| O=C1CC(c2ccc3c(c2)OCO3)Nc2ccccc21 (stereo unspecified) | 27.5% | 42.2% | -22.6% (active) | 19.2% | 15.9% | 17% | 35.3% | 17.1% |
| COc1cc2c(cc1OCCCN1CCN(CCCOc3cc4c(cc3OC)C(=O)N3C[C@H](F)C[C@H]3C=N4)CC1)N=C[C@@H]1C[C@@H](F)CN1C2=O | 13.4% | -68.5% (active) | -24.9% (active) | -19.1% (active) | 6.75% (active) | 8.44% (active) | -13.1% (active) | -20% (active) |
| Nc1cc(N)c(N=Nc2ccc(S(=O)(=O)O)cc2)cc1N=Nc1ccc(-c2ccc(N=Nc3ccc(O)c(C(=O)O)c3)cc2)cc1 | 90.1% | 113% | 100% | 105% | 95.5% | 102% | 104% | 101% |
| CC1=CCc2ccccc21 | 96.8% | 93.5% | 106% | 95.6% | 90.5% | 101% | 108% | 103% |
| C[n+]1c(-c2ccccc2)c2cc(N)ccc2c2ccccc21 | 11.9% | 0.585% (active) | 31.5% | 40.5% | 13% | 30.4% | 40.5% | 19.1% |
| CC(C)(C)c1cc(C(=O)Nc2ccc(C(=O)NCCN)cc2)cc(C(C)(C)C)c1 | 27.3% | 87.6% | -49.5% (active) | 1.34% (active) | 3.31% (active) | 12.8% | 1.78% (active) | 12.9% |
| CC1(C)CC[C@]2(C(=O)O)CC[C@]3(C)C(=CC[C@@H]4[C@@]5(C)C/C(=C/c6cccnc6)[C@H](O)C(C)(C)[C@@H]5CC[C@]43C)[C@@H]2C1 | 15.1% [100 µM] | 0.607% [100 µM] (active) | 7.02% [100 µM] (active) | 13.3% [100 µM] | 3.95% [100 µM] (active) | -33.4% [100 µM] (active) | -37.5% [100 µM] (active) | -38.1% [100 µM] (active) |
| Nc1nc(SCc2cccc([N+](=O)[O-])c2)c2[nH]cnc2n1 | 92.4% | 103% | 104% | 107% | 88% | 101% | 112% | 99.8% |
| C#C[C@]1(O)CC[C@H]2[C@@H]3CC=C4c5nc(Nc6ncccn6)sc5CC[C@]4(C)[C@H]3CC[C@@]21C | 40% | 19.5% | 50.5% | 60.4% | 59.7% | 22.3% | 88.3% | 48.5% |
| N/C(=N\c1nc2ccccc2[nH]1)NC(=O)Cc1cccc2ccccc12 | 71.4% | 85.3% | 94.3% | 85.6% | 59.4% | 67.4% | 103% | 82% |
| CCOC(=O)C1=C(C(=O)c2ccc(Br)cc2)C(c2ccc(Br)cc2)NC(=S)N1 (stereo unspecified) | 94.5% | 101% | 107% | 101% | 102% | 89.8% | 106% | 97.5% |
| Cc1ccccc1OC(=O)c1cccc(Cl)c1 | 142% | 107% | 113% | 101% | 108% | 103% | 99.8% | 101% |
| O=C1/C(=C/c2ccc(OCc3ccccc3)cc2)Oc2cc(OCCN3CCCCC3)ccc21 | 63.4% | 85.3% | 54.7% | 71.1% | 65.2% | 52.3% | 90.5% | 82.3% |
| O=C(Nc1cccc(C2=NCCN2)c1)c1cccc(C(=O)Nc2cccc(C3=NCCN3)c2)c1 | 96.7% | 110% | 98.8% | 98.2% | 88.4% | 99.7% | 107% | 101% |
| CC[C@@H]1NC(=O)[C@@H]2CCCCN2C(=O)[C@@H]2CCCN2C(=O)[C@@H](NC(=O)[C@H](Cc2cc(F)cc(F)c2)NC(=O)Nc2ccc(C3CC3)cc2F)[C@H](C)OC(=O)[C@@H]2C[C@@H](C)CN2C1=O | 7.13% (active) | 5.79% (active) | 3.08% (active) | 27% | 13.4% | 4.17% (active) | -14.1% (active) | 17% |
| C=C(C)[C@@H]1CC[C@]2(C(N)=O)CC[C@]3(C)[C@H](CC[C@@H]4[C@@]5(C)C/C(=C/c6cccnc6)C(=O)C(C)(C)[C@@H]5CC[C@]43C)[C@@H]12 | 1.22% [100 µM] (active) | 14.1% [100 µM] | 0.0948% [100 µM] (active) | 3.53% [100 µM] (active) | 10.8% [100 µM] | 5.4% [100 µM] (active) | -15.9% [100 µM] (active) | -3.05% [100 µM] (active) |
| Nc1nnc(CSc2nnc3n(Cc4ccccc4)c(=O)c4c5c(sc4n23)CCCC5)s1 | 74% | 117% | 106% | 110% | -30.9% (active) | 89.5% | 105% | 121% |
